The list is not random: actives were taken first. Their share in the collection is about 3.7%.
BoNT F protease – blocks Botulinum neurotoxin F light chain protease | hit rate 0.22% among 360,000 | inhibition, % at 10 µM | AID 588497 | Multiplex microsphere protease cleavage assay, flow cytometry; in the data active = inhibition above about 35%, passing the limit was not always enough; inconclusive = no clear call, values can overlap the other calls; note: plate controls were buffer without enzyme for full effect and enzyme alone for no effect
BJeLR viability – kills HRASV12-expressing BJeLR cells | BJeLR (HRASV12) viability, CellTiter-Glo ATP luminescence, 48 h | inhibition, % (concentration not given with the values) | hit rate 0.17% among 300,000; in the data active = inhibition above about 50%; inconclusive = no clear call, values can overlap the other calls
Anthrax LF prot – blocks Bacillus anthracis lethal factor protease; multiplex microsphere protease cleavage assay, LF; inhibition, % at 10 µM; hit rate 0.12% among 360,000; note: plate controls were buffer without enzyme for full effect and enzyme alone for no effect
BoNT A protease – BoNT A light chain protease inhibition. multiplex microsphere protease substrate cleavage, flow cytometry. inhibition, % at 10 µM. hit rate 0.17% among 360,000. AID 588499; note: plate controls were buffer without enzyme for full effect and enzyme alone for no effect
Bead autofluor – counter-screen for toxin protease inhibitors: compound fluorescence. hit rate 3.1% among 360,000. compound autofluorescence counterscreen, microsphere flow cytometry; hits give high values. fluorescence intensity (test concentration not listed); in the data active = fluorescence intensity above about 16000; inconclusive = no clear call, values can overlap the other calls
BH1578 lux ind – induces V. cholerae light production without autoinducers. V. cholerae BH1578 lux reporter, luminescence, 6 h. activation, % at 18.7 µM. hit rate 0.16% among 350,000; in the data active = activation mostly above about 9.7%, no sharp cut-off; inconclusive = no clear call, values can overlap the other calls; inactive = mostly below about 3.7%
* = called active by the depositor; i = inactive; u = inconclusive; x = not tested or not shown. Cut-off read from the data, not from the text of the source, unless noted: active = inhibition above about 30%; inconclusive = no clear call, values can overlap the other calls; inactive = below that.

SMILES	BoNT F protease	BJeLR viability	Anthrax LF prot	BoNT A protease	Bead autofluor	BH1578 lux ind
CC1(C)CC(=O)C(C2C3=C(CC(C)(C)CC3=O)Oc3ccccc32)=C(O)C1 (configuration not stated)	2.9	-0.8	0.2	-0.4	2857	-0.5
COc1cccc(NC(=S)N2CCN(C/C=C/c3ccccc3)CC2)c1	-5.8	5.6	-3.1	-1.5	22410*	i
O=C(NC1(C(F)(F)F)NC(=O)N(C2CCCCC2)C1=O)C1CC1 (configuration not stated)	-13.5	12.9	-2.7	-1.8	4413	i
CC(C)c1ccc(NC(=O)C2(C)Cc3c(-c4ccc(C(N)=O)cc4)ccnc3O2)cc1 (configuration not stated)	-8.8	x	-9.6	-0.7	3770	i
O=C(O)c1ccc(COc2c(F)c(F)c(F)c(F)c2F)o1	3.1	-16.7	-0.9	2.3	19586*	i
CC(=O)C1=CCC(c2ccccc2)N(S(=O)(=O)c2ccccc2)C1 (configuration not stated)	1.3	x	-4.8	0.3	5946	x
O=C(Nc1ccc2c(c1)OCO2)C1CCN(S(=O)(=O)c2cccs2)CC1	-15.0	8.6	-5.9	0.4	7839	i
CCS(=O)(=O)N1Cc2cc(C(=O)N(C)C)nc(-c3cccc(-c4ccc(F)cc4)c3)c2[C@H]1CCO	2.7	x	-7.9	0.3	6069	x
COC(=O)c1ccc2c(=O)n(NC(=O)C(c3ccccc3)c3ccccc3)c(=S)[nH]c2c1	-2.4	0.4	2.1	u	16293*	-0.2
CCc1nc2ccc(C(=O)N(CC)CCN(C)C)cn2c1N(C)C(=O)C1CCCCC1	4.3	x	-8.7	0.4	3925	0.8
COC(=O)c1ccc(NC(=O)CSc2nnc(C)n2-c2ccccc2)cc1	13.2	9.3	-7.6	8.9	19301*	-0.5
O=C(c1ccc(Cl)c(Cl)c1)N1CCC(=O)N([C@H](COCc2ccc(Cl)cc2)Cc2ccccc2)CC1	2.0	x	-5.9	-0.3	4017	x
CCC1Oc2ccc(C)cc2N(CC(=O)N(Cc2ccc3c(c2)OCO3)CC2CCCO2)C1=O (configuration not stated)	-4.5	-6.8	1.9	-2.5	24977*	-0.2
Cc1cccc(C)c1C(O)c1ncc(-c2cccc(C(F)(F)F)c2)[nH]1 (configuration not stated)	-5.2	x	0.6	0.0	3965	i
CCC(C)c1ccc(NC(=O)CC(C)=O)cc1 (configuration not stated)	-2.9	-5.5	-2.4	u	22794*	2.9
Cc1onc(-c2ccccc2Cl)c1C(=O)NCCn1c(C)cc2ccccc21	-150.3	-8.4	-138.1	59.2*	1177	1.7
Cc1cccc(OCC(=O)N2CCc3ccccc3C2)c1C	1.0	x	4.1	0.1	3885	-4.8
CCOC(=O)[C@]12CCCC=C1N(Cc1ccco1)C(=O)[C@H](CC(=O)NCC1CCCCC1)C2	-1.2	x	-12.7	-0.5	4227	x
COc1cc2cc(CN(C(=O)NC3CCCCC3)C3CCCC3)c(=O)[nH]c2cc1OC	-7.0	-4.3	2.7	0.8	2367	0.1
O=C(CSc1nnc2scc(-c3ccccc3)n12)Nc1nsc(-c2ccc(Cl)cc2)n1	-4.6	1.4	-0.5	-0.1	2910	-0.7
CCOc1ccc(-c2cc(C(=O)N3CCCC3)c3ccccc3n2)cc1	-0.3	5.1	-0.3	0.7	6116	-0.1
O=C(CSc1nnc(-c2ccco2)n1CC1CCCO1)N1CCCCC1 (configuration not stated)	2.2	-14.6	1.4	1.8	21580*	-0.2
CN1C(=O)c2ccccc2Sc2ccc(C(=O)N3CCC4(CC3)OCCO4)cc21	2.0	9.9	-4.0	2.8	19800*	i
CC(=NNC(=O)c1cccs1)c1ccc2c(c1)OCCO2	-4.9	x	-1.4	0.0	3052	i
Cc1cc(N2CCC(C)CC2)c(F)cc1[N+](=O)[O-]	-1.8	1.1	1.3	-0.7	24078*	2.7
CCCc1cc(N2CCCC(C(=O)NCC)C2)n2ncnc2n1 (configuration not stated)	0.6	-5.6	-0.2	-0.2	20607*	0.6
Cc1cc(C)cc(-n2nc(C)cc2N)c1	-0.2	-6.5	-0.4	u	16680*	-0.2
CS(=O)(=O)NCCCNc1ccc(C(F)(F)F)cc1[N+](=O)[O-]	-0.2	6.1	-3.5	-0.7	4421	i
CCC(c1nnnn1-c1ccc2c(c1)OCCO2)N1CCN(c2cc(C)ccc2C)CC1 (configuration not stated)	-3.3	x	5.1	0.1	5714	x
CCOC(=O)N1CCN(C(=O)c2cn(C)c(=O)c3c2c2ccccc2n3C)CC1	3.3	-21.7	0.1	2.5	22295*	-0.3
